# Assay results: PubChem BioAssay AID449762 (Southern Research Specialized Biocontainment Screening …, 2010)
# In all, about 330,000 compounds went through this assay and about 1,900 (0.58%) were called active. Roughly 4% stayed inconclusive and do not appear here. Rule as the data show it: inconclusive = inhibition above about 70% without an active follow-up result; inactive = below that. Only a sample is shown. Results with a measured potency or affinity are listed apart.
# Assay: M. tuberculosis growth inhibition, HTS (AID 449762);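 also: bacterial growth assessed after seven days of incubation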
# Settings: M. tuberculosis H37Rv growth inhibition, 7H9 media; at 25 µM; hits give high values
row,Compound,inhibition
1,C[C@@H](CN1C(=O)C(=O)NC[C@@H]1Cc1ccc(O)cc1)NC(=O)Cc1ccccc1,-2.19% (inactive)
2,Cn1cccc1-c1cc(C(=O)N/N=C/c2ccc(F)cc2)[nH]n1,-3.95% (inactive)
3,Cc1sc2ncnc(N(C)Cc3ccco3)c2c1C,-1.32% (inactive)
4,CN(Cc1ccco1)c1ncnc2ccc(-c3ccoc3)cc12,17.5% (inactive)
5,CCOC(=O)C1=NN(c2ccccc2)C(c2ccccc2)CC1=O (stereo unspecified),12.7% (inactive)
6,C=CCOc1ccc(C2CC(C)=NN2c2ccccc2)cc1 (stereo unspecified),3.55% (inactive)
7,Cc1ccc(N2C(=O)C3C(c4ccccc4)(C2=O)C3(c2ccccc2)c2ccccc2)cc1 (stereo unspecified),20.2% (inactive)
8,O=C1c2ccccc2C(=O)N1c1ccc(Cl)cc1,-5.93% (inactive)
9,O=c1c(Br)c(NCc2ccccc2)cnn1-c1ccc(F)cc1,-5.73% (inactive)
10,O=C(O)c1ccc(Sc2nnnn2-c2ccccc2)c([N+](=O)[O-])c1,3.58% (inactive)
11,Cn1nnnc1Sc1ccc(C(=O)O)cc1[N+](=O)[O-],2.4% (inactive)
12,COc1ccc(C(=O)c2ccc(N3CCN(C4CC(=O)NC4=O)CC3)cc2)cc1F (stereo unspecified),0.26% (inactive)
13,Nc1ncnc(Sc2ccccc2)c1[N+](=O)[O-],-0.35% (inactive)
14,Cc1nc(Sc2ccccc2)c(C#N)c(C)c1[N+](=O)[O-],3.11% (inactive)
15,C=CCNC(=O)COc1cc(C)cc(C)c1C,-2.5% (inactive)
16,CCOc1ccc(CCNC(=O)Cn2c(=O)c3cccn3c3cccnc32)cc1,-8.95% (inactive)
17,Cc1ccc(Sc2c([N+](=O)[O-])ncn2C)cc1,-9.59% (inactive)
18,Cn1cnc([N+](=O)[O-])c1Sc1ccccc1,-3.64% (inactive)
19,Cc1cc(OC(=O)C(c2ccccc2)c2ccccc2)c([N+](=O)[O-])c(=O)[nH]1,1.27% (inactive)
20,CC1=NN2C(=N)/C(=C\c3cc(C)n(-c4ccccc4)c3C)C(=O)N=C2S1,-0.68% (inactive)
21,NC(=O)CSc1n[nH]c(=O)n1CCc1ccccc1,-5.89% (inactive)

row,Compound,inhibition
1,CCCCCCN1Cc2ccccc2C1,3.68% (inactive)
2,O=c1ccsn1Cc1ccccc1,2.59% (inactive)
3,c1ccc(CCNCCCOc2cccc3ccccc23)cc1,40.1% (inactive)
4,Cc1ccc(OCCCCNC(C)c2ccccc2)c(C)c1 (stereo unspecified),7.81% (inactive)
5,C#CCNC(=O)C1=C[C@H](c2ccc3c(c2)OCO3)C[C@H](OCc2ccc(CO)cc2)O1,6.55% (inactive)
6,COc1ccccc1N1CCN(CC(=O)Nc2nc(C)c(C(=O)N(C)C)s2)CC1,0.78% (inactive)
7,CN1CCN(c2nc(-c3cc4ccccc4o3)cs2)CC1,1.67% (inactive)
8,Nc1nc(-c2cc3ccccc3o2)cs1,27.5% (inactive)
9,COc1ccc2[nH]c(C)c(CCN(Cc3cccs3)C(=S)Nc3ccccc3)c2c1,-7.77% (inactive)
10,CCCCn1cnc2c1c(=O)n(CC(=O)c1cc(C)n(C)c1C)c(=O)n2CC(C)C,5.57% (inactive)
11,Cc1ccc(CN2CCN(Cc3ccc4c(c3)OCCO4)CC2CCO)cc1 (stereo unspecified),-5.47% (inactive)
12,O=C(c1nc2ccccc2[nH]1)c1ccccc1[N+](=O)[O-],13% (inactive)
13,COc1nc(N(c2ccccc2)c2ccccc2)nc(-n2ccnc2)n1,34.2% (inactive)
14,CCCCNc1nc(-c2ccccc2)nc(-n2ccnc2)n1,10% (inactive)
15,CN(c1ccccc1)c1nc(-n2ccnc2)nc(-n2ccnc2)n1,5.05% (inactive)
16,c1ccc(N(c2ccccc2)c2nc(-n3ccnc3)nc(-n3ccnc3)n2)cc1,-9.38% (inactive)
17,COC(=O)c1ccc(C2c3c(oc4ccc(F)cc4c3=O)C(=O)N2CCO)cc1 (stereo unspecified),-6.43% (inactive)
18,COc1ccccc1NC(=O)c1ccc2nsnc2c1,5.74% (inactive)
19,CCN1C(=O)C(CC(=O)NCCc2ccccc2)N(NC(=O)c2cccnc2)C1=S (stereo unspecified),12% (inactive)
20,Clc1ccccc1N=C1SCCS1,-6.64% (inactive)
21,CSc1ncccc1C(=O)N(C)CC(=O)Nc1ccc(Cl)c(C(F)(F)F)c1,-3% (inactive)

row,Compound,inhibition
1,COc1ccccc1N1CCN(C(=O)C2CCN(S(=O)(=O)c3ccc(F)cc3)CC2)CC1,-1.53% (inactive)
2,CC(=O)Nc1cc(C(=O)N2CCc3ccccc3C2)ccc1Sc1ccc(Cl)cc1,2.06% (inactive)
3,Cc1nc2c(C)cccn2c(=O)c1NC(=O)c1cccs1,-5.13% (inactive)
4,C=CCNc1oc(-c2ccc(OC)cc2)nc1C#N,4.44% (inactive)
5,C=CCNc1oc(-c2ccc(Cl)cc2)nc1C#N,47.3% (inactive)
6,NS(=O)(=O)c1ccc(NC(=O)CSc2nnc(Cc3cccs3)n2-c2ccccc2)cc1,10.1% (inactive)
7,O=C(/C=C/c1ccccc1)N1CCN(c2ccccn2)CC1,-12.8% (inactive)
8,O=C1/C(=N\S(=O)(=O)c2cccs2)C([n+]2ccccc2)=C([O-])c2ccccc21,-2.62% (inactive)
9,CCc1cc[n+](C2=C([O-])c3ccccc3C(=O)/C2=N\S(=O)(=O)c2cccs2)cc1,2.09% (inactive)
10,CCCCC1(C(=O)OCC)CC(CN2CCOCC2)OC1=O (stereo unspecified),-5.65% (inactive)
11,CN1CCN(c2ccc(NC(=O)c3cccs3)cc2)CC1,0.58% (inactive)
12,COC(=O)C1=C(C)Nc2[nH]c(=S)[nH]c(=O)c2C1c1ccc(OC)cc1 (stereo unspecified),-7.09% (inactive)
13,COc1cc(/C=N/Nc2nc(Nc3ccccc3)nc(N3CCCCC3)n2)ccc1OCC(=O)O,58.2% (inactive)
14,O=C(O)COc1ccc(/C=N/Nc2nc(Nc3ccccc3)nc(N3CCCCC3)n2)cc1,23.6% (inactive)
15,N/C(=N\OC(=O)CC1CCCCC1)c1ccc([N+](=O)[O-])cc1,-1.51% (inactive)
16,CCOCCCn1c(=N)c(C(=O)NCc2ccc3c(c2)OCO3)cc2c(=O)n3cccc(C)c3nc21,68.2% (inactive)
17,CCCn1c(=N)c(C(=O)NCC2CCCO2)cc2c(=O)n3cccc(C)c3nc21 (stereo unspecified),-2.2% (inactive)
18,Brc1ccc(-c2csc(Nc3nc(-c4ccc(Br)cc4)cs3)n2)cc1,8.54% (inactive)
19,Brc1ccc(-c2csc(-c3ccncc3)n2)cc1,36.4% (inactive)
